Reference: PubChem BioAssay (NCI)
About 83,000 compounds went through this panel and 20% of them were active in at least one assay; those are over-represented in the sample as a whole.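 Plates (96-well) were seeded with cells, treated with compound at one concentration, and incubated for 48 hours before percent growth was determined.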 A number with no mark means an inactive call. Active and inactive are the calls of the source. The calls were made as follows: active = growth percent below 10; inactive = the rest.

Tests used:
Test in all cases: NCI-60 one-dose screen, 48 h (100 = growth as untreated, 0 = no growth, -100 = all killed)
Conditions in all cases: 10 µM unless noted
HCT-15 colon = test system: HCT-15 colon
HT29 colon = test system: HT29 colon
SNB-75 CNS = test system: SNB-75 CNS
SNB-19 CNS = test system: SNB-19 CNS
U251 CNS = test system: U251 CNS
PC-3 prostate = test system: PC-3 prostate
SK-MEL-5 melanoma = test system: SK-MEL-5 melanoma
UACC-62 melanoma = test system: UACC-62 melanoma
LOX IMVI melanoma = test system: LOX IMVI melanoma
SK-MEL-28 melanoma = test system: SK-MEL-28 melanoma

Row | SMILES | growth (HCT-15 colon) | growth (HT29 colon) | growth (SNB-75 CNS) | growth (SNB-19 CNS) | growth (U251 CNS) | growth (PC-3 prostate) | growth (SK-MEL-5 melanoma) | growth (UACC-62 melanoma) | growth (LOX IMVI melanoma) | growth (SK-MEL-28 melanoma)
1 | Cc1cc2nc3c4cc(C#N)ccc4n(CCN(C)C)c3nc2cc1C | 2.02% (active) | -44.3% (active) | -8.73% (active) | 5.67% (active) | 2.73% (active) | 4.69% (active) | -89.5% (active) | -60.6% (active) | -55.5% (active) | -50.1% (active)
2 | CC(C)(C)OC(=O)NCc1ccc(CNc2c([N+](=O)[O-])cnc3ccccc23)cc1 | 74% | 83.8% | 57.1% | 70.8% | 87.4% | 68.9% | 2.87% (active) | 58.4% | 35.4% | 89.4%
3 | CCOC(=O)c1c(N)c(C#N)cn1Cc1ccc(Cl)cc1Cl | 48.8% | 80.4% | 47.3% | 68.7% | 64.1% | 71.5% | 78% | 59.8% | 78.8% | 92.6%
4 | O=C(/C=C/c1ccccc1)c1cccc(O)c1 | 89.3% | 110% | 81.8% | 96.1% | 91.2% | 94.2% | 96.9% | 81.1% | 66.1% | 104%
5 | C/C(=N\NC(N)=S)c1nnn(-c2ccc([N+](=O)[O-])cc2)c1C | 86.9% | 104% | 87.3% | 95.6% | 98.1% | 90.8% | 100% | 98.4% | 94.9% | 104%
6 | CN1CCN(c2ccc(Nc3nc(NCCCNS(=O)(=O)c4ccccc4)c4sccc4n3)cc2)CC1 | 27.2% | -26.7% (active) | 89.3% | 56.6% | 13.2% | 68.9% | 24.9% | 13.2% | -22.2% (active) | -24.3% (active)
7 | CN1CCN(c2ccc(Nc3nc(NCCNS(=O)(=O)c4ccc5ccccc5c4)c4sccc4n3)cc2)CC1 | 7.96% (active) | 8.55% (active) | 78% | 90.6% | 13.4% | 76% | 86.1% | 66.5% | -77.3% (active) | 74.4%
8 | CCc1cc2c(cc1Cl)nc1c(=O)[nH]c(=O)nc-1n2CCOCC(C)C | 47.4% | 24.3% | 92.5% | 85% | 73.9% | 68.9% | 34.4% | 72.1% | 49.8% | 87%
9 | Cc1ccccc1NC(=O)Nc1nc2ccc([N+](=O)[O-])cc2s1 | 12.1% | 5.11% (active) | 6.72% (active) | 14.1% | 3.34% (active) | 2.79% (active) | -47.2% (active) | 11.6% | 12.1% | 16.6%
10 | NCCNC(=O)c1cccc(COc2ccccc2NC(=O)c2cc(Cl)c(Cl)[nH]2)c1 | 94.3% | 109% | 72.5% | 96.9% | 88.7% | 102% | 99.4% | 87.3% | 81.5% | 94.8%
11 | O=C(CCCCCCNC(=O)C(O)(O)C(F)(F)F)Nc1nc2ccccc2s1 | 6.75% (active) | 6.91% (active) | 38.9% | 17% | -35.4% (active) | 34.6% | -72.5% (active) | -62.7% (active) | -81.3% (active) | -4.84% (active)
12 | COc1ccc(C2CC(c3cccc(OCCCCOc4cccc(C5=NN(C(C)=O)C(c6ccc(OC)cc6)C5)c4)c3)=NN2C(C)=O)cc1 (stereo not given) | 75% | 89.3% | 75.4% | 64.5% | 81.9% | 48.4% | 11.8% | 57.1% | 62.2% | 97.2%
13 | C#C[C@]1(O)CC[C@H]2[C@@H]3CC=C4c5sc(Nc6cc(Cl)ccc6OC)nc5CC[C@]4(C)[C@H]3CC[C@@]21C | 16.3% | 34.9% | -1.39% (active) | 28.3% | 15.3% | -9.76% (active) | -43.9% (active) | -3.92% (active) | -71.7% (active) | -59.1% (active)
14 | CCC(=C(c1ccc(OCCN2CCCCCC2)cc1)c1ccc(OCCN2CCCCCC2)cc1)c1ccc(Cl)cc1 | -58.9% (active) | -44.7% (active) | 62% | -21.3% (active) | -69.8% (active) | 27.7% | 21.5% | -35.4% (active) | -89.6% (active) | -82% (active)
15 | Cn1cc(-c2nn3cc(-c4ccncc4)nc3s2)c2cc(F)ccc21 | 38.7% | 68.8% | 65% | 90.1% | 98.3% | 68.3% | 87.6% | 75.9% | 10.5% | 105%
16 | COc1ccc2c(c1)C=CC1(O2)Oc2ccc(OC)cc2C=C1C (stereo not given) | 24.7% | 4.04% (active) | -8.45% (active) | 27.5% | 12.3% | 29.8% | 24.9% | 19.1% | 22.2% | 54.2%
17 | C[C@H](Nc1ncnc2ccc(-c3cnc(Cl)c(NS(C)(=O)=O)c3)cc12)c1ccccc1 | -23.7% (active) | -28.9% (active) | -3.07% (active) | -44.3% (active) | -52.6% (active) | 2.25% (active) | -92.7% (active) | -57.8% (active) | -60.4% (active) | -18.2% (active)
18 | CCN(CC)CCOc1ccc(C(=C(C)Cc2ccc(OC)cc2)c2ccc(OCCN(CC)CC)cc2)cc1 | 7.13% (active) | -4.07% (active) | 76.5% | 74.4% | 9.54% (active) | 66.2% | 31.1% | -37.6% (active) | -80.7% (active) | -82% (active)
19 | C#CCOc1cccc(-c2nc(N)nc(Nc3ccccc3SSc3ccccc3Nc3nc(N)nc(-c4cccc(OCC#C)c4)n3)n2)c1 | 28.6% | 96.9% | 27.7% | -9.77% (active) | -48.9% (active) | 7.33% (active) | 57.3% | 63.9% | -52.8% (active) | 88.9%
20 | C/C(CC1(O)C(=O)Nc2ccccc21)=N\O (stereo not given) | 95.4% | 104% | 92.4% | 103% | 98.8% | 88.6% | 99.9% | 99.7% | 90.4% | 108%
21 | COC(=O)c1cccc(NC2=C(Cl)C(=O)c3nc(C)ccc3C2=O)c1 | 51.6% | 110% | 119% | 92.2% | 106% | 85.4% | 97.9% | 95.4% | 10.2% | 93.6%
22 | Cc1ccc2c(n1)C(=O)C(Cl)=C(Nc1cccc(C(=O)OC(C)(C)C)c1)C2=O | 47.1% | 114% | 95.7% | 97.6% | 88.5% | 72% | 88.1% | 90.7% | 8.98% (active) | 103%
23 | C#CCn1cc(/C=N/Nc2nc(-c3ccc(Br)cc3)cs2)c2ccccc21 | 95.3% | 104% | 95.4% | 96.6% | 101% | 91.7% | 98.7% | 91.5% | 94.4% | 103%
24 | NS(=O)(=O)c1ccc(Nc2nc(Nc3ccccc3)nc(N3N=C(c4ccc(Cl)cc4)CC3c3ccc(Cl)cc3)n2)cc1 (stereo not given) | 36.6% | 9.63% (active) | 68% | 61.1% | 61.3% | 43% | 51.9% | 97.6% | 12.6% | 47.1%
25 | C=C(C)[C@@H]1CC[C@]2(COP(=O)(OCC)OCC)CC[C@]3(C)[C@H](CC[C@@H]4[C@@]5(C)CC[C@H](OP(=O)(OCC)OCC)C(C)(C)[C@@H]5CC[C@]43C)[C@@H]12 | 6.86% (active) | 35.2% | 75.3% | 50.7% | 42.2% | 22.7% | 11.5% | 43.1% | 25.4% | 77.5%
26 | Cc1cc(=O)[nH]c(O)c1C#N | 103% | 110% | 87% | 101% | 100% | 97.1% | 102% | 91.7% | 95.1% | 108%
